# Measurements from PubChem BioAssay (NCATS).
# Results filed as inconclusive are left out. A number with no mark means an inactive call. Calls of active or inactive are those of the source. Calls follow the shape of the dose curve; as a rule, active = well fitted curve in the direction sought with a large enough effect; inconclusive = small, poorly fitted or top-dose-only effect, or another doubt; inactive = no such curve, though single readings can be large; an effect the other way counts as inactive or inconclusive.
# Experiments:
# [1] = target: N-terminal Xaa-Pro-Lys N-methyltransferase 1 (Homo sapiens) (UniProt Q9BV86); experiment: qHTS Assay for Inhibitors of N-terminal methyltransferase 1 (NTMT1): LOPAC validation of the NTMT1 SAHH-coupled ThioGlo3 Assay (AID 1347143);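 also: SAH from peptide methylation measured as thiol fluorescence via SAHH coupling and ThioGlo3; nearly all actives have a fitted effect of over 70% in size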; also: potency is read from the fitted curve at half-maximal effect
# N-terminal Xaa-Pro-Lys N-methyltransferase 1 (Homo sapiens), sequence (Q9BV86 whole entry, looked up): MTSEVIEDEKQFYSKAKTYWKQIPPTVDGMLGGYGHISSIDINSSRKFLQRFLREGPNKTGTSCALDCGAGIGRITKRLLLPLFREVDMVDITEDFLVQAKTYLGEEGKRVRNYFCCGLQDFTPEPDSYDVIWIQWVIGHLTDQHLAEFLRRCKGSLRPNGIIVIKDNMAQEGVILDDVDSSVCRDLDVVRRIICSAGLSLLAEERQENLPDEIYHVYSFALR
# In short: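 Inhibition of NTMT1 methylation of peptide SPKRIA is followed by converting SAH with SAHH and labelling the released thiol with ThioGlo3. Plates are read at 340/450nm before and 30 min after reagent addition, both at room temperature.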
# [2] = test system: Zika virus NS2B-NS3 protease (unlinked); experiment: Optimization of GU AMC qHTS for Zika virus inhibitors: Unlinked NS2B-NS3 protease assay (AID 1347151); also: nearly all actives have a fitted effect of over 80% in size; also: potency is read from the fitted curve at half-maximal effect
# In short: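 Percent inhibition is derived from the 15-min change in AMC fluorescence, normalized against no-inhibitor and no-enzyme controls, then fitted to a 4-parameter Hill curve. Aprotinin was the intraplate control.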
# [3] = qHTS of pediatric cancer cell lines to identify multiple opportunities for drug repurposing: Confirmatory screen for RD cells (AID 1347124);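 also: potency is read from the fitted curve at half-maximal effect; cells exposed to compound for 48 h before viability readout; nearly all actives have a fitted effect of over 65% in size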
# In short: (§1)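 Cells (500-1,000/well) rested 5 h, then received compounds for 48 h; metabolically active cells were measured by CellTiter-Glo luminescence. Final concentrations spanned up to 46 µM (MIPE, 11-point) or 0.59 nM-46 µM (NPC, 8-point) in primary screens, 11-point in follow-ups.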
# [4] = qHTS of pediatric cancer cell lines to identify multiple opportunities for drug repurposing: Confirmatory screen for Rh18 cells (AID 1347125); also: nearly all actives have a fitted effect of over 55% in size; also: potency is read from the fitted curve at half-maximal effect; as to activity change, negative = cytotoxic: % is scaled to controls: 0 for no effect and ±100 for the full control effect
# In short: as §1
# [5] = qHTS of pediatric cancer cell lines to identify multiple opportunities for drug repurposing: Confirmatory screen for Saos-2 cells (AID 1347127); also: nearly all actives have a fitted effect of over 60% in size; also: potency is read from the fitted curve at half-maximal effect;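 as to activity change, negative = cytotoxic: plate controls were DMSO for no effect and bortezomib for full effect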
# In short: as §1
# [6] = qHTS of pediatric cancer cell lines to identify multiple opportunities for drug repurposing: Confirmatory screen for OHS-50 cells (AID 1347128);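 also: compound exposure lasted 48 h at 37 degrees C; nearly all actives have a fitted effect of over 55% in size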; also: potency is read from the fitted curve at half-maximal effect; as to activity change, negative = cytotoxic: % is scaled to controls: 0 for no effect and ±100 for the full control effect
# In short: as §1
# [7] = qHTS of pediatric cancer cell lines to identify multiple opportunities for drug repurposing: Confirmatory screen for SK-N-SH cells (AID 1347129);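 also: cells exposed to compound for 48 h before viability read; nearly all actives have a fitted effect of over 60% in size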; also: potency is read from the fitted curve at half-maximal effect;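 as to activity change, negative = cytotoxic: plate controls were DMSO for no effect and bortezomib control for full effect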
# In short: as §1
# [8] = qHTS of pediatric cancer cell lines to identify multiple opportunities for drug repurposing: Confirmatory screen for Rh30 cells (AID 1347126); also: % is scaled to controls: 0 for no effect and ±100 for the full control effect; nearly all actives have a fitted effect of over 55% in size
# In short: as §1
# Furin (Homo sapiens) = Furin (Homo sapiens) (UniProt P09958); experiment: Furin counterscreen qHTS for Zika virus inhibitors (AID 1347149); also: potency is read from the fitted curve at half-maximal effect; nearly all actives have a fitted effect of over 70% in size
# Furin (Homo sapiens), sequence (P09958 whole entry, looked up): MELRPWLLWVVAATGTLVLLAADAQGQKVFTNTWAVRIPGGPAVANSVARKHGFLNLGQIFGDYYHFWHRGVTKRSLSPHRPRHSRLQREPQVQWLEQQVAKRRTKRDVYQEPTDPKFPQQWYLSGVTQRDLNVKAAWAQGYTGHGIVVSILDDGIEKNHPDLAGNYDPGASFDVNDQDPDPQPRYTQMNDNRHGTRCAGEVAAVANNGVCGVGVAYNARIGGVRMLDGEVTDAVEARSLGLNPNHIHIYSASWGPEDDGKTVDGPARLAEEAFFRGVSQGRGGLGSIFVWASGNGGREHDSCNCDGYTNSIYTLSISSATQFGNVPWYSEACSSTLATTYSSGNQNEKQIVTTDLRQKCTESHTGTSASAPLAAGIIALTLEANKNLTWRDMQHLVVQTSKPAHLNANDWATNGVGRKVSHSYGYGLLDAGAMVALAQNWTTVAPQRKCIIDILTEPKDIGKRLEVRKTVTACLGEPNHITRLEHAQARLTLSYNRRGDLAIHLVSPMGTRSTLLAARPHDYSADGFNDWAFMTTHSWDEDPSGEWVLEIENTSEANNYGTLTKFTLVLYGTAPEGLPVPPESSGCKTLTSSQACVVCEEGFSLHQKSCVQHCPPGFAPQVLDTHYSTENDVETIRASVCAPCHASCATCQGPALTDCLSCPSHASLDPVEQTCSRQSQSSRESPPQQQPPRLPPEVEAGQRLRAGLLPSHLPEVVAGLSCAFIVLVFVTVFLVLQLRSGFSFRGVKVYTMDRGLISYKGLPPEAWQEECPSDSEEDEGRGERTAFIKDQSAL
# In short: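 Fluorogenic cleavage of BOC-RVRR-AMC (2 microM final, Km ~15 µM) was monitored (ex 340, em 450 nm) at 37C after 15 min RT preincubation of 5 nM furin with compounds in HEPES pH 7.0 buffer with CaCl2 and Triton X-100. Percent inhibition was fitted to a 4-parameter Hill curve.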
# [9] = test system: Zika virus NS2B-NS3 protease (linked construct); experiment: Confirmatory screen NINDS AMC qHTS for Zika virus inhibitors (AID 1347152);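 also: AMC fluorescence gain from cleaved Bz-Nle-KRR-AMC substrate over 15 min; top concentration of the series differs between compounds; 0% = no-inhibitor control and -100% = no-enzyme control; nearly all actives have a fitted effect of over 70% in size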
# In short: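 In this dose-response qHTS, AMC release from 10 microM Bz-Nle-KRR-AMC by 1 nM linked protease is measured over 15 minutes (about 20% conversion) at pH 8.0. Percent inhibition is fitted to a 4-parameter Hill curve.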
compound,measurement,setting,value
CCCCCCCC/C=C\CCCCCCCC(=O)NCc1ccc(O)c(OC)c1,Potency,[1],inactive
COC(=O)C1=C(C)NC(C)=C(C(=O)OC(C)(C)CN(C)CCC(c2ccccc2)c2ccccc2)C1c1cccc([N+](=O)[O-])c1 (centres undefined),Potency,[1],inactive
Cc1nnc(SCC2=C(C(=O)O)N3C(=O)[C@@H](NC(=O)Cn4cnnn4)[C@H]3SC2)s1,Potency,[1],50.1 µM (active)
same,Potency,[2],inactive
C[n+]1cc2c3c(ccc2c2ccc4cc5c(cc4c21)OCO5)OCO3,Potency,[3],1.82 µM (active)
same,Potency,[4],1.62 µM (active)
same,Potency,[5],1.29 µM (active)
same,Potency,[6],2.57 µM (active)
same,Potency,[7],1.44 µM (active)
same,Potency,[1],44.7 µM (active)
same,Potency,[2],5.97 µM (active)
COCCOC(=O)C1=C(C)NC(C)=C(C(=O)OC(C)C)C1c1cccc([N+](=O)[O-])c1 (centres undefined),Potency,[1],inactive
O=C(O)CCCCCCCC(=O)O,Potency,[1],inactive
same,Potency,[2],inactive
NCCCNCCSP(=O)(O)O,"activity change, negative = cytotoxic",[4],1.32% [at 9.58 µM]
same,"activity change, negative = cytotoxic",[8],-18.1% [at 9.47 µM]
same,"activity change, negative = cytotoxic",[5],-1.29% [at 9.58 µM]
same,"activity change, negative = cytotoxic",[6],0.588% [at 9.58 µM]
same,"activity change, negative = cytotoxic",[7],-2.99% [at 9.52 µM]
same,Potency,[1],inactive
same,Potency,[2],inactive
CCN(CC)CCNC(=O)c1cc(S(C)(=O)=O)ccc1OC,Potency,[1],inactive
same,Potency,[2],inactive
COC(=O)[C@H]1[C@H]2C[C@@H]3c4[nH]c5cc(OC)ccc5c4CCN3C[C@H]2C[C@@H](OC(=O)c2cc(OC)c(OC)c(OC)c2)[C@@H]1OC,Potency,[1],56.2 µM (active)
same,Potency,Furin (Homo sapiens),27.1 µM (active)
same,Potency,[2],15 µM (active)
same,outcome,[9],inactive
CN=C(NC#N)NCCSCc1nc[nH]c1C,Potency,[1],inactive
same,Potency,[2],inactive
